Common to all, as to parameters: scale not given: direction of the effect not stated beside the values
The target in assay [1] is Protein translocase subunit SecA (Escherichia coli (strain K12)) (UniProt P10408). Briefly: Assay to Identify E. coli SecA ATPase Inhibitors. It counts as functional. The following applies: 30 µM.
In assay [2] the target is T1, Ubiquitin-activating enzyme e1, putative (Leishmania donovani (strain BPK282A1)) (UniProt E9BSI1).
T1 sequence (whole entry): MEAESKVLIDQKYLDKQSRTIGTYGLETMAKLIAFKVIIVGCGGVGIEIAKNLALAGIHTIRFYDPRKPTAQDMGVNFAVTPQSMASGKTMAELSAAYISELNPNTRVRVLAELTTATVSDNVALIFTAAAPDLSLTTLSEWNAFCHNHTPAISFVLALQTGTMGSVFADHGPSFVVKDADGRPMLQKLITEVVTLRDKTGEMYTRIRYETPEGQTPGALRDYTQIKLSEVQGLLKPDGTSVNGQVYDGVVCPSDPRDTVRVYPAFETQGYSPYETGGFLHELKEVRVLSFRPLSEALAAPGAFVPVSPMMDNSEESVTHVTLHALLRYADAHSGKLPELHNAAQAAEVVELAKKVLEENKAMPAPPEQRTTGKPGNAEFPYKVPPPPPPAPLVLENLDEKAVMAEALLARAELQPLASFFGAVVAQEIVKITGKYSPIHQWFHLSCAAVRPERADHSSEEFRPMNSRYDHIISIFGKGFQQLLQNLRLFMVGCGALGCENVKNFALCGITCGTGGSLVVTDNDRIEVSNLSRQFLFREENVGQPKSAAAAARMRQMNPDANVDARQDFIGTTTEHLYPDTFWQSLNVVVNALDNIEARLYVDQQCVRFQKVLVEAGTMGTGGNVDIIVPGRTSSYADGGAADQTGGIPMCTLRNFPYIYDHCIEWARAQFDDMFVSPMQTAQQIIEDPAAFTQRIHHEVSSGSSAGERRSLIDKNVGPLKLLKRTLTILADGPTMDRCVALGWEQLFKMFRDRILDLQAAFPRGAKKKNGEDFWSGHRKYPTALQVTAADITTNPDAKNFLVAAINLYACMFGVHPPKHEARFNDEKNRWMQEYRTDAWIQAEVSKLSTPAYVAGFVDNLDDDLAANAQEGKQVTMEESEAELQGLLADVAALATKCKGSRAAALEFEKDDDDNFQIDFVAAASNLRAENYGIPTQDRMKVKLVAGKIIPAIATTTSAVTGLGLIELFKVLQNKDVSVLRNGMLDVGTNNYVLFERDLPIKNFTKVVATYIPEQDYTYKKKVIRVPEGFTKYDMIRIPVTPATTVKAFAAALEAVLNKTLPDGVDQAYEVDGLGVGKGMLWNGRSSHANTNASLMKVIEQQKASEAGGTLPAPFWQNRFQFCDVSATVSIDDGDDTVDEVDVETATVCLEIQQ
Briefly: Leishmania donovani Ubiquitin Activating Enzyme (LdE1). The assay is classed as functional. As to conditions: 30 µM.

The target of assay [3] is Sialic acid-binding Ig-like lectin 9 (Homo sapiens) (UniProt Q9Y336). Briefly: Hs-Siglec9 ALPHAscreen SOP 20170721. The following applies: 10 µM.
A further assay deals with Trypanosoma cruzi. As to the kind of experiment: Trypanosoma cruzi phosphomannomutase and mannose-1-phosphate guanylyltransferase assay. The assay is classed as functional. As to conditions: 10 µM.
Assay [4] deals with T2, Arginase-2, mitochondrial (Homo sapiens) (UniProt P78540).
T2 sequence (whole entry): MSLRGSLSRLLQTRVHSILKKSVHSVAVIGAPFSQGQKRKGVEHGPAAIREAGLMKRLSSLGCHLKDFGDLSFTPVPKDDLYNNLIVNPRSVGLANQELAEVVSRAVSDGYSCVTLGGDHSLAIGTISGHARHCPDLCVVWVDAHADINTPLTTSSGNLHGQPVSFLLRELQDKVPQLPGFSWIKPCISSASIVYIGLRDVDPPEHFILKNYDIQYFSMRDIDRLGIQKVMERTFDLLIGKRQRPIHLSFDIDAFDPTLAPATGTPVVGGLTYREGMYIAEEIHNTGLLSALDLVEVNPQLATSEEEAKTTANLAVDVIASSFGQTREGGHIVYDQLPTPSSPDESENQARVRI
As to the kind of experiment: in vitro enzyme assay to detect the production of urea directly proportional to the activity of Arginase II. Note: in the data most compounds retested in dose-response had high values. The following applies: 33.3 µM. The assay is classed as functional.

The target in assay [5] is T3, Proteasome subunit beta (Trypanosoma cruzi) (UniProt O96673).
T3 sequence (whole entry): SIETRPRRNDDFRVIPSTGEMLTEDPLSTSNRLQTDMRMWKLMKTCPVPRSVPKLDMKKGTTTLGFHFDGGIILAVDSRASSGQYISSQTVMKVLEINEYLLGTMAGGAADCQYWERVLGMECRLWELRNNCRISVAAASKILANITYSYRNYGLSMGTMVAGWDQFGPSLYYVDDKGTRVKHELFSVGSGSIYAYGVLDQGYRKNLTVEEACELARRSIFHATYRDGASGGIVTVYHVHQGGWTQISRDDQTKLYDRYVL
As to the kind of experiment: Trypanosoma cruzi proteasome chymotrypsin-like activity (TcProtChymo) assay. Note: in the data most compounds retested in dose-response had high values. It counts as functional. As to conditions: 9.37 µM.

For another assay, the species on record is Homo sapiens. Briefly: To identify inhibition of the IFN signalling (Jak-Stat) pathway via expression of an eGFP reporter gene under the control of an IFN-stimulated response element (ISRE) containing MxA promoter. The following applies: 30 µM. It counts as functional. In general terms: In a reporter assay the amount or activity of a reporter protein is the signal.

Assay [6] addresses T4, Tyrosyl-tRNA synthetase, putative (Trypanosoma cruzi (strain CL Brener)) (UniProt Q4DSP6).
T4 sequence (whole entry): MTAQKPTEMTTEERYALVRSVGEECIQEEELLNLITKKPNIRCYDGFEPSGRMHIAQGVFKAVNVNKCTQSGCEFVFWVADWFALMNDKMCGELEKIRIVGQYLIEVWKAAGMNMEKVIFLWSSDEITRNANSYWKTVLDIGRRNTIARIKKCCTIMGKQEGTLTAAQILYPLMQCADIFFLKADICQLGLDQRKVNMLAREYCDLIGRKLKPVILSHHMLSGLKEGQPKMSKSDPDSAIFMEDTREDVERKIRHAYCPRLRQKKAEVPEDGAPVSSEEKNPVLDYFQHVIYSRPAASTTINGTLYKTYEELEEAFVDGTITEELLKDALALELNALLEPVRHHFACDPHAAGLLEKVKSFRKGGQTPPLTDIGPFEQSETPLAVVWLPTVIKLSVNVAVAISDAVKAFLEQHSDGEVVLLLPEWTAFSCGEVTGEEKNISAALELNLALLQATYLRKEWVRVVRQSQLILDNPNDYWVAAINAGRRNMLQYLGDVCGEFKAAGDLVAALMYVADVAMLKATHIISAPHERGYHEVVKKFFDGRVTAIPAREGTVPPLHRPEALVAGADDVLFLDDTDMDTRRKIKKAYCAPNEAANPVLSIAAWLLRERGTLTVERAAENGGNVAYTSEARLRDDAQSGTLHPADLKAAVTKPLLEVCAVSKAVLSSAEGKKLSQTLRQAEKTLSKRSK
Briefly: Trypanosoma cruzi tyrosyl tRNA synthetase (TcYRS) _High Tyrosine SOP. Note: in the data most compounds retested in dose-response had high values. It counts as functional. The following applies: 30 µM.

For assay [7], the target named is T4, Tyrosyl-tRNA synthetase, putative (Trypanosoma cruzi (strain CL Brener)). As to the kind of experiment: Trypanosoma cruzi tyrosyl tRNA synthetase (TcYRS) SOP. It counts as functional. As to conditions: 30 µM.
The target of assay [8] is Chromo domain-containing protein 1 (Saccharomyces cerevisiae (strain ATCC 204508 / S288c) (Baker's yeast)) (UniProt P32657). As to the kind of experiment: ScCHD-1 Enzyme Inhibition Assay. Note: in the data most compounds retested in dose-response had high values. It counts as functional. As to conditions: 30 µM.

For some of these results: Results with a measured potency or affinity are listed apart.

Chain of Sialic acid-binding Ig-like lectin 9 (Homo sapiens) (Q9Y336 whole entry): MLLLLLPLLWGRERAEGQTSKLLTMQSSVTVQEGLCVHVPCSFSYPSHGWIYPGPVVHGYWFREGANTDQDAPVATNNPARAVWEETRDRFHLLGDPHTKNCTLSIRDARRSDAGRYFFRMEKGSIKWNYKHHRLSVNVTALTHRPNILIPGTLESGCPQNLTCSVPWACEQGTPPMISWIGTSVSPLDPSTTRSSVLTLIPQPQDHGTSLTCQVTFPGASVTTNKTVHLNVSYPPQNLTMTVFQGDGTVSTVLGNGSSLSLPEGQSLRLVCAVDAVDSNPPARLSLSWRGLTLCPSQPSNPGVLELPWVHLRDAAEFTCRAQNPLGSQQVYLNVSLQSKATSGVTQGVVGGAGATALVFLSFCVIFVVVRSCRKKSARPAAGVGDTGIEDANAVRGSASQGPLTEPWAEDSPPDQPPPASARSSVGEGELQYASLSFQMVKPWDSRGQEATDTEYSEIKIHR
Chain of Chromo domain-containing protein 1 (Saccharomyces cerevisiae (strain ATCC 204508 / S288c) (Baker's yeast)) (P32657 whole entry, the tested form may be a part): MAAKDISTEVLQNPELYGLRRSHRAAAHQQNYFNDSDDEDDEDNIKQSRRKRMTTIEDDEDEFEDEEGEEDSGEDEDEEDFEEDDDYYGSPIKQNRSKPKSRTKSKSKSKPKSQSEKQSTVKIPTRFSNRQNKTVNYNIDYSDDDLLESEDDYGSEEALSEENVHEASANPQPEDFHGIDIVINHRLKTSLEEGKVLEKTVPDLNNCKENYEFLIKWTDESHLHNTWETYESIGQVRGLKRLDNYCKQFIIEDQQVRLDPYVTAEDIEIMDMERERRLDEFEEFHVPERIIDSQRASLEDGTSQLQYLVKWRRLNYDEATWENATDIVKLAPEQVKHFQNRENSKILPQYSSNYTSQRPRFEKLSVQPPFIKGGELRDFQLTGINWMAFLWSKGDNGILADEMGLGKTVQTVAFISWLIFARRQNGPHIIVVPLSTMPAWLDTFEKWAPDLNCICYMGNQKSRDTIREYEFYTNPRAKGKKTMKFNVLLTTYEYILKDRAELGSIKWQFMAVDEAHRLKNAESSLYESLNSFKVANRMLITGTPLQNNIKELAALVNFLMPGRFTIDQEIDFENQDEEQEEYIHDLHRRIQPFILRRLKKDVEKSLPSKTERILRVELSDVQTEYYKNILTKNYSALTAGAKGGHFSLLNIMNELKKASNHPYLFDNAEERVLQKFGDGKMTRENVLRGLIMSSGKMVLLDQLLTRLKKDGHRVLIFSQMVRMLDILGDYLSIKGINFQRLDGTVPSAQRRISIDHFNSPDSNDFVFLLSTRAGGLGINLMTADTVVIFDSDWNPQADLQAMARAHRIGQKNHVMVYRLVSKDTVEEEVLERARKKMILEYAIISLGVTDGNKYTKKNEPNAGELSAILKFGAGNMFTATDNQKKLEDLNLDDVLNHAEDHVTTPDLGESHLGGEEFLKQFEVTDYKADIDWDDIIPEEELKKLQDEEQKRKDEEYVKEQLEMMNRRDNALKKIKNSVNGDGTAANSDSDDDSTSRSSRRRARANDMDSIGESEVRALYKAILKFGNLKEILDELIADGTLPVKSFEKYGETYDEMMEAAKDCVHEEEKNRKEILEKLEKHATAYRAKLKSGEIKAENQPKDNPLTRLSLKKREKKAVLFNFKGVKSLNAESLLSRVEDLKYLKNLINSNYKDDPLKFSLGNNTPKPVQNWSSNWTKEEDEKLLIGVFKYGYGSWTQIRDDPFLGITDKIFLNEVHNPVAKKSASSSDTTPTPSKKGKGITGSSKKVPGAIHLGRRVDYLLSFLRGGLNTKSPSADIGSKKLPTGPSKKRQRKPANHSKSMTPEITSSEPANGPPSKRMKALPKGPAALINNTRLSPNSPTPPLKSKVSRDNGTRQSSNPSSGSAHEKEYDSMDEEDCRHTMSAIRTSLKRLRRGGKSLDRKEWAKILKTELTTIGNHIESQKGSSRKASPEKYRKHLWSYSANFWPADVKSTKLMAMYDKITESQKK
Chain of Protein translocase subunit SecA (Escherichia coli (strain K12)) (P10408 whole entry): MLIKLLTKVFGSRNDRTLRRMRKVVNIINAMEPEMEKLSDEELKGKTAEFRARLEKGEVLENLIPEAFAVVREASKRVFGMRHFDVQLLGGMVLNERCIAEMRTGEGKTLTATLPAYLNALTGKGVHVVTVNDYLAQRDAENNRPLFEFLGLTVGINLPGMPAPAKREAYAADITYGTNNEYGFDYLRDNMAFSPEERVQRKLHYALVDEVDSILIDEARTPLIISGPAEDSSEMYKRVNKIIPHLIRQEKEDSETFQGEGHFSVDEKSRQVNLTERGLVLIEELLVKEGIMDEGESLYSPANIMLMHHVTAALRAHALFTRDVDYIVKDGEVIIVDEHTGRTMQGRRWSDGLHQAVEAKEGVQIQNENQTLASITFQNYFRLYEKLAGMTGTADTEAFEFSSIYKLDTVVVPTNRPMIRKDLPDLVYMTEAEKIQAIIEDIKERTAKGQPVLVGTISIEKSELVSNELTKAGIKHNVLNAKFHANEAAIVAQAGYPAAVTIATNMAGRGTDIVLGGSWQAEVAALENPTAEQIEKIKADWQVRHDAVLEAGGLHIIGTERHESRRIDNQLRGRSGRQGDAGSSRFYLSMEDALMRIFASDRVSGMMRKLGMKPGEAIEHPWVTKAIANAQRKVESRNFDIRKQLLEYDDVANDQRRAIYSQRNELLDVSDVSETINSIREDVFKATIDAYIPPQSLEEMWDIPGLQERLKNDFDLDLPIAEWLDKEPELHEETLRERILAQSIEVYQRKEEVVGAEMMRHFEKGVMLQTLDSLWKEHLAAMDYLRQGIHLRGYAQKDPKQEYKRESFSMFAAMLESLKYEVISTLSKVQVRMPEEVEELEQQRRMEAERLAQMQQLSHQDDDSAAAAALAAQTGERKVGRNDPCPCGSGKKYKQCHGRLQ

For `CS(=O)(=O)c1ccc(NC(=O)NCc2ccc3c(c2)CCC3)cn1`, the Percent Effect in assay [1] was -2.45%; in assay [2], 0%; in assay [3] it was -3.31%; with Trypanosoma cruzi it was 4.04%; in assay [4], -38.9%; in [5] it was -6.06%. Besides, the Percent Effect in the assay listed under Homo sapiens is 4.37%; in [6], 5.26%; in assay [7] it was 8.43%; in [8] it was -1.11%.
Regarding `CCn1nc2c(cc1=O)CN(CC(=O)Nc1nc(C)c(C)s1)CC2`, the Percent Effect in assay [1] was -0.874%; in assay [2], 0%; in assay [3], 5.55%; in the assay on Trypanosoma cruzi, -9.7%; in [4], 1.84%; in assay [5], 13.3%. Moreover, the Percent Effect was 14.5% in the assay listed under Homo sapiens, 4.9% in assay [6], 9.41% in [7] and -8.07% in assay [8].
Consider `CC(C)CC(CNC(=O)NCc1cc[nH]n1)N1CCOCC1` (stereo not given), for which the Percent Effect in assay [1] was -1.69%; in [2] it was 17.9%; in assay [3], -27%; in the assay with Trypanosoma cruzi, 7.04%; in assay [4], 0.82%; in assay [5] it was 17.8%. Besides, the Percent Effect in the assay filed under Homo sapiens is 11.6%; in assay [6] it was 4.31%; in assay [7], 20.5%; in assay [8], 25%.
Consider `Cn1cnc2c1CCN(Cc1ccc(C(=O)N3CCCC3)cc1)C2`, for which the Percent Effect is -2.26% in assay [1]; 15.4% in assay [2]; -9.12% in assay [3]; 1.97% in the assay on Trypanosoma cruzi; 4.51% in assay [4]; 11% in assay [5]. The Percent Effect is 9.66% in the assay filed under Homo sapiens, 3.35% in assay [6], 20.5% in assay [7] and -0.499% in assay [8].
For the compound `Cc1cc2cc(C(=O)N3CC[C@H](O)[C@]4(CCCO4)C3)ccc2o1`, the Percent Effect was -4.25% in assay [1]; 17.3% in assay [2]; 3.44% in assay [3]; 2.17% in the assay with Trypanosoma cruzi; -3.1% in [4]; 8.37% in [5]. The Percent Effect in the assay listed under Homo sapiens is -3.08%; in assay [6] it was 6.35%; in [7] it was 12.5%; in assay [8], -20.9%.
As to `Cn1cnnc1C1CCCN(C(=O)c2cc(Cl)c3c(c2)OCO3)C1` (stereo not given), the Percent Effect was -2.96% in assay [1]; 5.33% in assay [2]; 2.45% in [3]; -5.02% in the assay with Trypanosoma cruzi; 2.22% in assay [4]; 8.57% in [5]. In addition, the Percent Effect in the assay listed under Homo sapiens was 4.91%; in assay [6], 0.526%; in [7] it was 10.3%; in [8], -5.32%.
On to `O=C(c1ccncc1)N1CCC2(CC1)CC(Oc1cccnc1)CO2` (stereo not given), for which the Percent Effect in assay [1] was -6.1%; in assay [2], -16.9%; in assay [3] it was 6.5%; in the assay with Trypanosoma cruzi it was 2.43%; in assay [4], -2.02%; in assay [5], 5.91%. The Percent Effect in the assay listed under Homo sapiens was -1.58%; in assay [6] it was 3.68%; in [7], 2.56%; in assay [8] it was -0.282%.

(Values after ChEMBL document CHEMBL3988442, “University of Dundee, Small-Polar-MMV Screening Library” (2021).)
